Laboratory results from PubChem BioAssay AID371 (SRMLSC, 2006).
The campaign covered roughly 3,300 compounds. About 280 (8.5%) were called active.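 How the source made its calls: active means mean growth inhibition over the two runs of 50% or more; inactive means mean growth inhibition under 50%.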 Shown is part of a subset that was picked to be rich in actives.

Assay: A549 NSCLC cell proliferation inhibitors – ATP luminescence, human non-small cell lung line, primary screen (AID 371);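 further: compound exposure lasted 72 h before the ATP read; 0% = untreated cell signal and 100% = no luminescence left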
Details: at 10 µM, active compounds read high
For `CN(C=C1C(=O)CC(C)(C)CC1=O)CCN1CCNCC1`, the growth inhibition was 3.03% (inactive). For `CCN(CC)CCOC(=O)C(c1ccccc1)c1ccccc1`, the growth inhibition was 2.67% (inactive). In the case of `Clc1ccc(-c2nnc3sc(Cc4cccs4)nn23)c(Cl)c1`, the growth inhibition is reported as 52.8% (active). With `CC(NC(=O)Nc1nnc(C(F)(F)F)s1)(C(F)(F)F)C(F)(F)F` the growth inhibition was 11.8% (inactive). In the case of `CN(C)c1nc(OCCOC(=O)Nc2ccc(Cl)cc2Cl)nc(N(C)C)n1`, the growth inhibition is reported as 25.3% (inactive). With `Nc1c2c(nc3ccccc13)N(C1CCCCC1)CC2` the growth inhibition was 38.8% (inactive). With `O=C(CNC1C(=O)Nc2ccccc21)Sc1ccccc1` (stereo not given) the growth inhibition was -5.29% (inactive). With `Cc1ccc(Cn2ncc3c(N4CCN(c5ccc(C)cc5)CC4)ncnc32)cc1` the growth inhibition was 30.8% (inactive). In the case of `CC1(C)Cc2c(C#N)c(N3CCN(C(=O)c4ccco4)CC3)nc(Cc3ccccc3)c2CO1`, the growth inhibition is reported as 72.3% (active). For `CCc1cccc(CC)c1N(COC)C(=O)Cn1nnc2ccccc21`, the growth inhibition was -7.86% (inactive). For `CCOC(=O)C1=C(C)NC(C)=C(C(=O)OC)C1c1cccc([N+](=O)[O-])c1` (stereo not given), the growth inhibition was 52.7% (active). In the case of `COc1ccc(CN(C#N)c2nc(SC)nc(N(C)C)n2)cc1`, the growth inhibition is reported as 32.9% (inactive). With `COC(=O)/C(=C1/Oc2cc(C)oc(=O)c2S1)C(F)(F)F` the growth inhibition was 76.1% (active). For `CCCCc1ccc(NC(=O)CSC2=C(C#N)C(c3ccco3)C3=C(CCCC3=O)N2)cc1` (stereo not given), the growth inhibition was 57.6% (active). With `CCc1cc2c(=O)c(-c3nc4ccccc4[nH]3)coc2cc1OC(=O)N1CCOCC1` the growth inhibition was -4.96% (inactive). With `CCNc1nc(NC(C)C)nc(N(C#N)C(C)C(=O)N(C)C)n1` (stereo not given) the growth inhibition was 2.18% (inactive). In the case of `CCOC(=O)c1[nH]c2ccc(Br)cc2c1NC(=O)CCN1CCC(C(=O)OCC)CC1`, the growth inhibition is reported as 41.5% (inactive). In the case of `CCOC(=O)c1cc2cc(OC)ccc2[nH]1`, the growth inhibition is reported as 15.9% (inactive). In the case of `Oc1ccc(Br)cc1CNn1cnnc1`, the growth inhibition is reported as 3.94% (inactive). For `Cc1cc(OCCN2CCOCC2)nc2ccccc12`, the growth inhibition was 10.6% (inactive). In the case of `CC[C@]1(O)C[C@@H]2CN(CCc3c([nH]c4ccccc34)[C@@](C(=O)OC)(c3cc4c(cc3OC)N(C)[C@H]3[C@@](O)(C(=O)OC)[C@H](OC(C)=O)[C@]5(CC)C=CCN6CC[C@]43[C@@H]65)C2)C1`, the growth inhibition is reported as 71.8% (active). In the case of `CCc1ccc(NC(=O)CSC2=C(C#N)C(c3ccc4c(c3)OCO4)CC(=O)N2)cc1` (stereo not given), the growth inhibition is reported as 8.25% (inactive). In the case of `COc1cccc(C2C(C(=O)c3cc4ccccc4o3)=C(O)C(=O)N2CCN(C)C)c1OC` (stereo not given), the growth inhibition is reported as 1.22% (inactive). For `CC(NCCC(c1ccccc1)c1ccccc1)c1ccccc1` (stereo not given), the growth inhibition was 90.6% (active). For `Cc1nnc(NCc2n[nH]c(=O)c3ccccc23)c2ccccc12`, the growth inhibition was 69.7% (active). With `CCOC(=O)C(C(=O)OCC)N(C#N)c1nc(SC)nc(N(C)C)n1` the growth inhibition was -4.38% (inactive). With `CSc1nc(N)c(C#N)c(-c2ccccc2Cl)c1C#N` the growth inhibition was 60.5% (active). For `COc1ccc(OC)c(C2=Nn3c(nnc3C3CCCCC3)SC2)c1`, the growth inhibition was 47.4% (inactive). With `CCOC(=O)c1cnc(SC2CC(=O)N(c3cccc(OC)c3)C2=O)nc1N` (stereo not given) the growth inhibition was -4.72% (inactive). For `CC1(C)Cc2c(c(N3CCOCC3)nc3snc(N)c23)CO1`, the growth inhibition was 91% (active). With `Cc1nnc(SCC(=O)N2CCC(C(N)=O)CC2)s1` the growth inhibition was -21.6% (inactive). With `CCOP(=O)(c1ccccc1)c1nc(-c2ccccc2C)oc1N1CCCCC1` (stereo not given) the growth inhibition was 90.3% (active). With `CN(C)CCN(Cc1ccccc1)c1ccccn1` the growth inhibition was 0.66% (inactive). In the case of `CCCc1[nH]n(-c2nc3ccccc3s2)c(=O)c1C=NCCN1CCOCC1`, the growth inhibition is reported as 3.16% (inactive). In the case of `O=C(NC1CCCCC1)N1CCSC1=Nc1ccccc1`, the growth inhibition is reported as 83.3% (active). For `Cc1ccc2cc(CNC(C)C)c(=O)[nH]c2c1`, the growth inhibition was 2.25% (inactive). In the case of `Cn1c(=O)cc(NCc2ccccc2)[nH]c1=O`, the growth inhibition is reported as 8.28% (inactive). With `COc1cc(Cn2ccnc2)c(OC)cc1Cn1ccnc1` the growth inhibition was 1% (inactive). For `c1ccc2c(c1)[nH]c1c(N3CCN(C4CCCCC4)CC3)ncnc12`, the growth inhibition was 37.9% (inactive). With `N#CC1=C(SCc2ccccc2)NC2=C(C(=O)CCC2)C1c1ccc2c(c1)OCO2` (stereo not given) the growth inhibition was 35.2% (inactive). In the case of `CCOC(=O)C1CCN(c2ncnc3c2cnn3-c2ccc(OC)cc2)CC1`, the growth inhibition is reported as 4.94% (inactive). In the case of `O=c1[nH]c2ccccc2n1CCCN1CCN(C(c2ccccc2)c2ccccc2)CC1`, the growth inhibition is reported as 90.4% (active). For `CCOc1ccc(C2C(C#N)=C(N)Oc3cc(C)n(CCN4CCOCC4)c(=O)c32)cc1OCC` (stereo not given), the growth inhibition was 1.16% (inactive). With `C=CCOc1nc2c(c(=O)n(Cc3ccc(Cl)c(Cl)c3)c(=O)n2C)n1C` the growth inhibition was 35.1% (inactive). With `CN(C)c1cccc2c(S(=O)(=O)N3CCOCC3)cccc12` the growth inhibition was 15.9% (inactive). In the case of `Nc1nnc(-c2cccc(Cl)c2Cl)c(N)n1`, the growth inhibition is reported as 14.4% (inactive). In the case of `COc1cccc(Cn2c(NCc3ccco3)nc3c2c(=O)n(C)c(=O)n3C)c1`, the growth inhibition is reported as 51.8% (active). With `COCCNc1nc2c(c(=O)n(C)c(=O)n2C)n1Cc1cccc(C(F)(F)F)c1` the growth inhibition was 36.4% (inactive). With `COCCCNC(=O)c1c(N)n(/N=C/c2cccnc2)c2nc3ccccc3nc12` the growth inhibition was 4.43% (inactive). For `C/C(=N\O)c1ccc2[nH]ccc2c1`, the growth inhibition was 9.01% (inactive). In the case of `CCCCCSc1nc(O)cc(=O)[nH]1`, the growth inhibition is reported as -0.41% (inactive). In the case of `COc1ccc(C2=Nn3c(nnc3-c3cccnc3)SC2)cc1OC`, the growth inhibition is reported as 25% (inactive). In the case of `O=C(c1cncc(Br)c1)N1CCCc2ccccc21`, the growth inhibition is reported as 8.54% (inactive). In the case of `C(=C\c1ccccc1)/CN1CCN(C(c2ccccc2)c2ccccc2)CC1`, the growth inhibition is reported as 22.9% (inactive). In the case of `Cn1c(NCc2cccnc2)nc2c1c(=O)n(Cc1ccccc1F)c(=O)n2C`, the growth inhibition is reported as 18.8% (inactive). With `Clc1ccc2c(c1)C(N1CCNCC1)=Nc1ccccc1O2` the growth inhibition was 31.9% (inactive). In the case of `CCc1cccc(C)c1N(C(=O)Cn1c(=O)[nH]c2ccccc21)C(C)COC` (stereo not given), the growth inhibition is reported as 17.6% (inactive). For `Cc1ccc2[nH]c3c(c2c1)CCCC3C(N)=O` (stereo not given), the growth inhibition was 0.63% (inactive). With `N#Cc1nc(COc2ccc(Br)cc2)oc1NCCN1CCOCC1` the growth inhibition was 13.4% (inactive). For `C=CCOc1nc2c(c(=O)n(C)c(=O)n2C)n1Cc1c(Cl)cccc1Cl`, the growth inhibition was 25.2% (inactive). For `C=CCNc1nc(-c2cccc(OC)c2O)nc2ccccc12`, the growth inhibition was 24.3% (inactive). With `CC1CCc2cc(F)cc3c(O)c(C(=O)Nc4cnccn4)c(=O)n1c23` (stereo not given) the growth inhibition was 26.4% (inactive). In the case of `CCC(NC(=O)Nc1nccs1)(C(F)(F)F)C(F)(F)F`, the growth inhibition is reported as 2.27% (inactive). In the case of `O=C1c2ccccc2C(=O)N1CCN1CCc2ccccc21`, the growth inhibition is reported as 8.36% (inactive). With `O=C1CC(N(O)C2CC(=O)N(Cc3ccccc3)C2=O)C(=O)N1Cc1ccccc1` (stereo not given) the growth inhibition was 9.01% (inactive). For `CC1CN(C2CCN(S(=O)(=O)c3ccc4ccccc4c3)CC2)CC(C)O1` (stereo not given), the growth inhibition was 8.58% (inactive). With `CCc1[nH]c(=O)c(C#N)c2c1CCCC2` the growth inhibition was 2.12% (inactive). In the case of `CCOC(=O)c1cc2c(=O)n3ccccc3nc2n(Cc2ccccc2Cl)c1=N`, the growth inhibition is reported as 52.6% (active). With `CC(C)OC(=O)C(C#N)c1nc2ccccc2nc1N1CCN(Cc2ccc3c(c2)OCO3)CC1` (stereo not given) the growth inhibition was 3.13% (inactive). For `CCOC(=O)CSC1=C(C#N)C(c2ccc3c(c2)OCO3)CC(=O)N1` (stereo not given), the growth inhibition was 49.8% (inactive).
